PubChem BioAssay (Tox21)
Results filed as inconclusive are left out. Activity calls are given as the source filed them. Unless noted, calls come from the whole dose curve.

How the values were obtained:
[1] = Nuclear factor erythroid 2-related factor 2/antioxidant responsive element (Nrf2/ARE) small molecule agonists: qHTS cell viability counter screen in human keratinocytes (AID 1919968; active = well fitted curve in the direction sought with a large enough effect in the repeat runs; an effect the other way counts as inactive or inconclusive; note: nearly all actives have a fitted effect of over 55% in size)
Method in brief: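 Parallel cytotoxicity read: KeratinoSens HaCaT cells, compound treatment 23 h, viability by CellTiter-Fluor fluorescence 1 h post-reagent.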

[2] = Nuclear factor erythroid 2-related factor 2/antioxidant responsive element (Nrf2/ARE) small molecule agonists: luciferase reporter gene qHTS assay in human keratinocytes (AID 1919969); note: nearly all actives have a fitted effect of over 35% in size; note: potency is the fitted concentration of half-maximal effect
[3] = target: Gonadotropin-releasing hormone receptor (Homo sapiens) (UniProt P30968); test: Human gonadotropin-releasing hormone receptor (GnRHR) small molecule agonists, calcium flux assay in GnRHR-HEK293 cells (AID 1920063); note: nearly all actives have a fitted effect of over 35% in size
Gonadotropin-releasing hormone receptor (Homo sapiens), sequence (P30968 whole entry, looked up): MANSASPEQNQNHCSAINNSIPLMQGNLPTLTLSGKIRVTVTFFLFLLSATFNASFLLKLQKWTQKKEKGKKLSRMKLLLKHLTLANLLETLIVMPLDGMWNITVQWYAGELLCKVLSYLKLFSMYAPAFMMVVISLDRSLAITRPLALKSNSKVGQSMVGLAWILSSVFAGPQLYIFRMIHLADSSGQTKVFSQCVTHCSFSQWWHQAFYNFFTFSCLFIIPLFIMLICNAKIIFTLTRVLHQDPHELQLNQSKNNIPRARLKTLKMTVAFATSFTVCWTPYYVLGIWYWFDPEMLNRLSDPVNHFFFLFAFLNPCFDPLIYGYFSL
Method in brief: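 Calcium flux, agonist mode, human GnRHR stably integrated in HEK293; dye 1 h at 37 C before compound; Ex/Em=480/540 kinetic read, 3 min; 15 concentrations, triplicate.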

[4] = target: KiSS-1 receptor (Homo sapiens) (UniProt Q969F8); test: Human kisspeptin (KISS1R) small molecule agonists, calcium flux assay in KISS1R-HEK293 cells (AID 1920064; active = well fitted curve in the direction sought with a large enough effect in the repeat runs; an effect the other way counts as inactive or inconclusive)
KiSS-1 receptor (Homo sapiens), sequence (Q969F8 whole entry, looked up): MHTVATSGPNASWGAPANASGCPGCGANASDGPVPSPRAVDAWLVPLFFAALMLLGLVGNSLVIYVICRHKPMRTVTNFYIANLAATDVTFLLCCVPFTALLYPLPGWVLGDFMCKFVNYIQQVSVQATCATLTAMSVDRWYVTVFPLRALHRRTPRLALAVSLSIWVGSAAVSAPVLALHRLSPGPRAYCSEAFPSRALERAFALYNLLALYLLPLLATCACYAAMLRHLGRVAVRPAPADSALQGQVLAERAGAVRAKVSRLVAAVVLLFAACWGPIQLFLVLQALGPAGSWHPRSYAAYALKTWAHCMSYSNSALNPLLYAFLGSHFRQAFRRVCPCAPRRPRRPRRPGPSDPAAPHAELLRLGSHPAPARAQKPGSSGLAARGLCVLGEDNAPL
Method in brief: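 Triplicate 15-concentration series were applied to dye-loaded human KISS1R HEK293 cells, and agonist-evoked calcium fluorescence was captured for 3 min.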

[5] = G protein-coupled receptor (GPCR) small molecule agonists, calcium flux assay: HEK293 wild type cell line counter screen (AID 1920065)
Method in brief: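 Non-specific calcium responders were flagged by adding DMSO-dissolved compounds to dye-loaded cells and reading 480/540 nm fluorescence each second for 3 min; ATP served as positive control.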

[6] = p53 small molecule agonists, cell-based qHTS assay with human liver microsomes (AID 1963577);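 note: p53 response element beta-lactamase reporter cells with liver microsomes plus NADPH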
Method in brief: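 In this qHTS, p53 response-element beta-lactamase cells receive test compound together with a microsome/NADPH activating system (0.5 mg/mL final each) and are incubated 16 h at 37 C before LiveBLAzer fluorescence detection.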

[7] = p53 small molecule agonists, cell-based qHTS assay with rat liver microsomes (AID 1963578)
Method in brief: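 Agonist mode in p53RE-bla reporter cells, with compounds co-incubated 16 h at 37 C alongside 0.5 mg/mL rat liver microsomes and 0.5 mg/mL NADPH (final), followed by a 2 h LiveBLAzer detection step.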

[8] = p53 small molecule agonists, cell-based qHTS assay with human liver microsomes: qHTS cell viability counter screen (AID 1963579); note: nearly all actives have a fitted effect of over 45% in size
Method in brief: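 Metabolically activated exposure: compounds, human liver microsomes and NADPH (0.5 mg/mL final apiece) were added to p53RE-bla cells seeded 5 h earlier, left 16 h at 37 C, and then assessed for viability by CellTiter-Glo luminescence.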

[9] = p53 small molecule agonists, cell-based qHTS assay with rat liver microsomes: qHTS cell viability counter screen (AID 1963580); note: nearly all actives have a fitted effect of over 45% in size
Method in brief: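 Counter screen for cytotoxicity under metabolic activation: rat liver microsomes and NADPH, 0.5 mg/mL final each, added with compounds to p53RE-bla HCT-116 cells; 16 h at 37 C, then ATP luminescence read.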

[10] = p53 small molecule agonists, cell-based qHTS assay: qHTS cell viability counter screen (AID 1963581); note: nearly all actives have a fitted effect of over 45% in size; note: potency is the fitted concentration of half-maximal effect
Method in brief: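 Multiplexed with the reporter read, a CellTiter-Glo step (30 min, room temperature) gauges ATP-based viability of HCT-116 p53RE-bla cells after 16 h compound incubation at 37 C.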

[11] = p53 small molecule agonists, cell-based qHTS assay (AID 1963582; active = well fitted activation curve with a large enough effect in the signal ratio in the repeat runs, not every such curve was filed as active; the % refers to the signal ratio; note: potency is the fitted concentration of half-maximal effect)
Method in brief: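 Beta-lactamase reporter cells (p53RE-bla) treated with compounds for 16 h at 37 C; FRET substrate, 2 h, room temperature; fluorescence intensity.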

[12] = target: 5-hydroxytryptamine receptor 2A (Homo sapiens) (UniProt P28223); test: 5-hydroxytryptamine receptor 2A (HTR2A) small molecule antagonists, cell-based qHTS assay (AID 1963586); note: nearly all actives have a fitted effect of over 45% in size
5-hydroxytryptamine receptor 2A (Homo sapiens), sequence (P28223 whole entry, looked up): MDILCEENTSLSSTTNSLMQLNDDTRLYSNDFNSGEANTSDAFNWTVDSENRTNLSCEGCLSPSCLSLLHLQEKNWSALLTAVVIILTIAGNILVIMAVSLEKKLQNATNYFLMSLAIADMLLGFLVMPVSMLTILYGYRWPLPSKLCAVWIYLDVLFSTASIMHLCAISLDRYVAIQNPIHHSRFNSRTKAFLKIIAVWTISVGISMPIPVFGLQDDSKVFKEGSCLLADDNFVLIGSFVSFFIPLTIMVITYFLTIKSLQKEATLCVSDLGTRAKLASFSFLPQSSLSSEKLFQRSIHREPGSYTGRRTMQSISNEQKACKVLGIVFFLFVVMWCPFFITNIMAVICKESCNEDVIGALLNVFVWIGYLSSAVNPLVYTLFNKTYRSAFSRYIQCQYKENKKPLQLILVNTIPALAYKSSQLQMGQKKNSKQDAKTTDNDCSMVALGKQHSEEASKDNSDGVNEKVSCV
Method in brief: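 CHO cells stably expressing human HTR2A were plated for 18 h at 37 C, then loaded with calcium dye for 1 h. Compounds were preincubated 5 min at room temperature before DOI (4 nM solution) was added. Kinetic fluorescence was read for 3 min.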

[13] = target: 5-hydroxytryptamine receptor 2A (Homo sapiens) (UniProt P28223); test: 5-hydroxytryptamine receptor 2A (HTR2A) small molecule agonists, cell-based qHTS assay (AID 1963587); note: nearly all actives have a fitted effect of over 30% in size
Method in brief: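 HTR2A-CHO cells, plated 18 h at 37 C/5% CO2, dye-loaded 1 h at 37 C; compounds in DMSO added by pin tool (agonist mode). Intracellular calcium flux read as kinetic fluorescence on FDSS over 2 min at 1 s intervals.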

[14] = target: Muscarinic acetylcholine receptor M1 (Homo sapiens) (UniProt P11229); test: Cholinergic receptor muscarinic 1 (CHRM1) small molecule antagonists, cell-based qHTS assay (AID 1963588); note: nearly all actives have a fitted effect of over 40% in size
Muscarinic acetylcholine receptor M1 (Homo sapiens), sequence (P11229 whole entry, looked up): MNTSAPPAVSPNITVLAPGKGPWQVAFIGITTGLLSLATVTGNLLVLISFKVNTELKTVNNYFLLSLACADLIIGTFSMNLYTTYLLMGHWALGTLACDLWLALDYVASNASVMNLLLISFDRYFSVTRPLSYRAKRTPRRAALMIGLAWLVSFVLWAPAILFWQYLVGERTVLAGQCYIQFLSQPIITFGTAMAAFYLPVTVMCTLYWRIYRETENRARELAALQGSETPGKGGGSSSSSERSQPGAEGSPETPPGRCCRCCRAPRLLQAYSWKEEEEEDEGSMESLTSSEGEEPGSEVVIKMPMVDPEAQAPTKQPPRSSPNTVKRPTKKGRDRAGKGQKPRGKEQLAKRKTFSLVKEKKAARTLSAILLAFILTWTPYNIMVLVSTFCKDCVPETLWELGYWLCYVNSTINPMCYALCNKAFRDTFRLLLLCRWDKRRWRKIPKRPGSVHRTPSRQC
Method in brief: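 Compounds were tested at 15 concentrations in three independent runs. Dye-loaded CHRM1-CHO cells were exposed 5 min at room temperature before stimulation by acetylcholine added at 50nM. Intracellular calcium was read kinetically on FDSS for 3 min.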

[15] = target: Muscarinic acetylcholine receptor M1 (Homo sapiens) (UniProt P11229); test: Cholinergic receptor muscarinic 1 (CHRM1) small molecule agonists, cell-based qHTS assay (AID 1963589); note: nearly all actives have a fitted effect of over 35% in size
Method in brief: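 qHTS, 15-point titration, 3 independent runs: compounds pin-transferred onto dye-loaded CHRM1-CHO cells (human M1), calcium fluorescence followed every second to detect agonism.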

[16] = cAMP Responsive Elements (CRE) small molecule antagonists, cell-based qHTS assay (AID 1963591; active = well fitted inhibition curve with a large enough effect in the signal ratio in the repeat runs, not every such curve was filed as active; the % refers to the signal ratio)
Method in brief: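 Fluorescence intensity from cleaved LiveBLAzer B/G substrate (2 h, room temperature) quantified CRE-bla activity in HEK 293T cells exposed 3 h to compound with 0.25 uM final NKH477.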

[17] = target: Beta-2 adrenergic receptor (Homo sapiens) (UniProt P07550); test: Adrenergic beta2 receptor (ADRB2) small molecule antagonists, cell-based qHTS assay (AID 1963592); note: series mostly up to about 92 µM; nearly all actives have a fitted effect of over 50% in size
Beta-2 adrenergic receptor (Homo sapiens), sequence (P07550 whole entry, looked up): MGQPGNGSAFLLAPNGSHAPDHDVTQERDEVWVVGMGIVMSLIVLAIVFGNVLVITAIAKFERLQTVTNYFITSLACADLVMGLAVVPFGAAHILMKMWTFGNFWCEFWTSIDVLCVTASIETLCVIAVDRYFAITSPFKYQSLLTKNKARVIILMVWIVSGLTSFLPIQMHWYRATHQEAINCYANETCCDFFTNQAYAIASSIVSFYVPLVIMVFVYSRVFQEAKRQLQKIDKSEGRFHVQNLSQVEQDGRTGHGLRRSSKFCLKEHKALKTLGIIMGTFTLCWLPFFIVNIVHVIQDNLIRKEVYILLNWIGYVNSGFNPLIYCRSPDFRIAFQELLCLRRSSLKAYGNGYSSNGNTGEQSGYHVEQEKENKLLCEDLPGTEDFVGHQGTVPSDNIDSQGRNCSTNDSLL
Method in brief: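 Assay format: CHO-ADRB2 cells, 18-20hr seeding at 37C/5% CO2, then compound plus 1nM isoproterenol agonist mix for 0.5hr RT. Homogeneous time-resolved fluorescence cAMP detection after 1hr, expressed as 665/615 nm ratio.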

[18] = target: D(2) dopamine receptor (Homo sapiens) (UniProt P14416); test: Dopamine D2 receptor (DRD2) small molecule agonists, cell-based qHTS assay (AID 1963594); note: nearly all actives have a fitted effect of over 35% in size
D(2) dopamine receptor (Homo sapiens), sequence (P14416 whole entry, looked up): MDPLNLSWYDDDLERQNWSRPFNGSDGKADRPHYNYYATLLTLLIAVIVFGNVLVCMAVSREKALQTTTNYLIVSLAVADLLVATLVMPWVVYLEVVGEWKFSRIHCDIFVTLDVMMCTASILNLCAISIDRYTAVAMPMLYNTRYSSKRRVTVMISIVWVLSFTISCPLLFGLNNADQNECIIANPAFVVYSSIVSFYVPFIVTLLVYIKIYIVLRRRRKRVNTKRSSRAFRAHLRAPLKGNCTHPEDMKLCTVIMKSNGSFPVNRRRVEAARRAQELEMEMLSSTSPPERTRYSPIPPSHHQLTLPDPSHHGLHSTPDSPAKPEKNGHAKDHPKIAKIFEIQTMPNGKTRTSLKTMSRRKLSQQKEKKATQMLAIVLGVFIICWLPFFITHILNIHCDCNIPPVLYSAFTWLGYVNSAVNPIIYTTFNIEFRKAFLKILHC
Method in brief: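 HEK293 cells stably expressing DRD2 were cultured 24 h at 37 C, then given Ro20-1724 (0.1 mM final) and compounds for 10 min at room temperature. NKH477 (200nM) was then added for 30 min. cAMP was read by HTRF.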

[19] = target: D(2) dopamine receptor (Homo sapiens) (UniProt P14416); test: Dopamine D2 receptor (DRD2) small molecule antagonists, cell-based qHTS assay (AID 1963595; active = well fitted inhibition curve with a large enough effect in the signal ratio in the repeat runs, with a control signal flat; the % refers to the signal ratio)
Method in brief: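 Readout: HTRF cAMP, cAMP-d2 competing with cellular cAMP for anti-cAMP cryptate, read after 1 h. Cells: DRD2-HEK293. Conditions: 0.1 mM Ro20-1724, 12 nM quinpirole, 200 nM NKH477, 30 min RT.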

[20] = cAMP Responsive Elements (CRE) small molecule agonists, cell-based qHTS assay (AID 1963590)
Method in brief: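 Quantitative HTS for CRE agonists: HEK 293T CRE-bla cells, overnight plating, 3 h compound incubation at 37 C/5% CO2, then 2 h room-temperature LiveBLAzer B/G FRET substrate loading.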

Measured: Potency

O=C1c2cccc(O)c2C(=O)c2c(O)cc(CO)cc21
inactive: [1] | [3] | [4] | [5] | [6] | [7] | [8] | [9] | [10] | [11] | [12] | [13] | [14] | [15] | [16] | [17] | [18] | [19]
active: [2] 13.7 µM

CCCC(=O)OCCC(C)C
inactive: [1] | [2] | [3] | [4] | [5] | [6] | [7] | [8] | [9] | [10] | [11] | [12] | [13] | [14] | [15] | [16] | [17] | [18] | [19]

CCOC(=O)[C@H](CCc1ccccc1)N[C@H]1CS[C@H](c2cccs2)CN(CC(=O)O)C1=O
inactive: [1] | [2] | [3] | [4] | [5] | [6] | [7] | [8] | [9] | [10] | [11] | [12] | [13] | [14] | [15] | [20] | [17] | [19]

CC(C)=CCC1=C(O)c2ccccc2C(=O)C1=O
active: [2] 60.8 µM | [10] 3.61 µM | [11] 4.06 µM
inactive: [1] | [3] | [4] | [5] | [6] | [7] | [8] | [9] | [12] | [13] | [14] | [15] | [16] | [18]

CC(C)c1ccc2oc3nc(N)c(C(=O)O)cc3c(=O)c2c1
active: [2] 0.944 µM
inactive: [1] | [3] | [4] | [5] | [6] | [7] | [8] | [9] | [10] | [11] | [12] | [13] | [14] | [15] | [17] | [18] | [19]

Cn1c(N)c(N=O)c(=O)n(C)c1=O
inactive: [1] | [2] | [3] | [4] | [5] | [6] | [7] | [8] | [9] | [10] | [11] | [12] | [13] | [14] | [15] | [16] | [17]

O=C(O)c1ccccc1NCCc1ccccc1
inactive: [1] | [2] | [3] | [4] | [5] | [6] | [7] | [8] | [9] | [10] | [11] | [12] | [13] | [14] | [15] | [16] | [17] | [18] | [19]

CCCCCCCC(=O)Oc1c(Br)cc(C#N)cc1Br
inactive: [1] | [2] | [3] | [4] | [5] | [6] | [7] | [8] | [9] | [10] | [11] | [12] | [13] | [14] | [15] | [17] | [18] | [19]

Nc1ncnc2c1ncn2[C@H]1CC[C@@H](CO)O1
inactive: [1] | [2] | [3] | [4] | [5] | [6] | [7] | [8] | [9] | [10] | [11] | [12] | [13] | [14] | [15] | [20] | [17] | [19]

NC(=O)Nc1ccc(Cl)c(Cl)c1
inactive: [1] | [2] | [3] | [4] | [5] | [6] | [7] | [8] | [9] | [10] | [11] | [12] | [13] | [14] | [15] | [20] | [17] | [18] | [19]

O=C(NCC1CN(c2ccc(N3CCOCC3=O)cc2)C(=O)O1)c1ccc(Cl)s1 (stereo unspecified)
inactive: [1] | [2] | [3] | [4] | [5] | [6] | [7] | [8] | [9] | [10] | [11] | [12] | [13] | [14] | [15] | [16] | [17] | [18] | [19]

CC1(C)C(=O)C(C)(C)C1=O
inactive: [1] | [2] | [3] | [4] | [5] | [6] | [7] | [8] | [9] | [10] | [11] | [12] | [13] | [14] | [15] | [20] | [17] | [18] | [19]

O=C(O)CCC(=O)c1ccc(-c2ccccc2)cc1
inactive: [1] | [2] | [3] | [4] | [5] | [6] | [7] | [8] | [9] | [10] | [11] | [12] | [13] | [14] | [15] | [17] | [18] | [19]

Cc1ncc(CO)c(C=O)c1O
inactive: [1] | [2] | [3] | [4] | [5] | [6] | [7] | [8] | [9] | [10] | [11] | [12] | [13] | [14] | [15] | [20] | [17] | [19]
